# Assay results as given in PubChem BioAssay (Tox21).
# Several values for one entry are separate records, joined by “and”; a condition that tells them apart may be missing. Equal entries are not always repeated. Records with an inconclusive call do not appear. Where a structure was tested more than once in an assay, its records may differ in their call. Activity calls are given as the source filed them. Unless noted, the call rests on the fitted dose curve; in most records, active means well fitted cell-killing curve with a large enough effect in the repeat runs; inconclusive means weak or mixed curves, or effect the other way; inactive means no such curve, though single readings can be large or run the other way.
# Biological target: Vitamin D3 receptor (Homo sapiens) (UniProt P11473)
# Sequence (P11473 whole entry, looked up): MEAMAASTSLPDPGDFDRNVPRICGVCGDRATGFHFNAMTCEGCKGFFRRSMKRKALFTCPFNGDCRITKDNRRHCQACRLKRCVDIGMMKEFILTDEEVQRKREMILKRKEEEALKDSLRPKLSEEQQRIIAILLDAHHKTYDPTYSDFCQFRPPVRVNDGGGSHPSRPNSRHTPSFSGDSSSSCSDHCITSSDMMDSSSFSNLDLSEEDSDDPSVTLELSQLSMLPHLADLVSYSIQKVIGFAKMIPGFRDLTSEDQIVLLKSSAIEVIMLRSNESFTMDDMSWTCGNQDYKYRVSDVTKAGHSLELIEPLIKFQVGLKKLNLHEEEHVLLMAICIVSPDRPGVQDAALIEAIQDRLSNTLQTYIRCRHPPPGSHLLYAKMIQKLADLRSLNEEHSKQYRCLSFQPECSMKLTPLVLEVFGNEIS
# Assay: qHTS assay to identify small molecule agonists of the vitamin D receptor (VDR) signaling pathway (AID 743222; calls by dose curve; further: potency means the concentration at half of the fitted maximal effect)
# Details: HEK293T VDR-UAS-bla, beta-lactamase FRET ratio, 16 h; series mostly up to 63.5 µM; activation: at the top concentration
# Method in brief: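 VDR-bla cells were plated 4 h at 37C/5% CO2, then exposed to compounds in DMSO for 16 h. After LiveBLAzer B/G FRET substrate addition and 2 h at room temperature, beta-lactamase reporter fluorescence was read.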
# On the % scale 0 is the no-effect control and ±100 the full control effect.
SMILES,Potency,activation
CCc1cc(C(C)(C)C)c(O)c(C(C)(C)C)c1,inactive,
NCCCCCC(=O)O,,10.4% (inactive)
CCCCCCCCCCCCCCCCCl,,-0.591% [at 29.5 µM] (inactive)
O=Nc1ccc(Nc2ccccc2)cc1,,5.21% (inactive)
O=c1n(CC2CO2)c(=O)n(CC2CO2)c(=O)n1CC1CO1 (centres undefined),,-18.5% (inactive)
CCC(=O)/C=C/C1C(C)=CCCC1(C)C (centres undefined),inactive,
NC(N)=Nc1nc(CSCC/C(N)=N/S(N)(=O)=O)cs1,inactive,
CC(=O)OCC1=C(C(=O)O)N2C(=O)[C@@H](NC(=O)Cc3cccs3)[C@H]2SC1,,1.95% (inactive)
OCC(CO)N[C@H]1C[C@](O)(CO)[C@@H](O)[C@H](O)[C@H]1O,,3.64% (inactive)
CC1COC(=O)O1 (centres undefined),,0.671% [at 81.1 µM] (inactive)
Cc1occc(=O)c1OC(=O)C(C)C,,-0.594% (inactive)
C=C(C)C1CC=C(C)C(OC(C)=O)C1 (centres undefined),inactive,
Cc1scc2c1N(C(=O)CN1CCN(C)CC1)c1ccccc1NC2=O,,2.97% (inactive)
CC[C@@H](N)CO,,3.38% [at 81.1 µM] (inactive)
Nc1cc(S(=O)(=O)O)cc2cc(S(=O)(=O)O)cc(O)c12,24.4 µM (active),
CNC1(C)C2CCC(C2)C1(C)C (centres undefined),,7.07% (inactive)
CCc1ccc(C(c2ccc(CC)cc2)C(Cl)Cl)cc1,inactive,
c1ccc2cc3c(ccc4ccccc43)cc2c1,,-5.27% [at 81.1 µM] (inactive)
NNCCc1ccccc1,,-1.95% (inactive)
CC(C)(C)NC(=O)[C@@H]1CN(Cc2cccnc2)CCN1C[C@@H](O)C[C@@H](Cc1ccccc1)C(=O)N[C@H]1c2ccccc2C[C@H]1O,inactive,
CC(C)CCOCc1ccccc1,,0.571% (inactive)

# Biological target: Vitamin D3 receptor (Homo sapiens) (UniProt P11473)
# Assay: qHTS assay to identify small molecule antagonists of the vitamin D receptor (VDR) signaling pathway (AID 743223; active means well fitted inhibition curve with a large enough effect in the signal ratio in the repeat runs, not every such curve was filed as active; the % refers to the signal ratio)
# Details: VDR-UAS-bla HEK293T, beta-lactamase FRET ratio, 16 h; series mostly up to 61 µM; activity change, negative = inhibition: at the top concentration
# Method in brief: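 Cells carrying a VDR-driven beta-lactamase reporter (VDR-bla) were co-treated with compound and 3 nM final 1alpha,25-dihydroxyvitamin D3 for 16 h at 37C; reporter activity was measured as FRET substrate fluorescence after 2 h at room temperature.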
SMILES,"activity change, negative = inhibition",Potency
CCc1cc(C(C)(C)C)c(O)c(C(C)(C)C)c1,-18.1% (inactive),
CCCCCCCCCCCCCCCCCl,3.97% [at 28.5 µM] (inactive),
CCC(=O)/C=C/C1C(C)=CCCC1(C)C (centres undefined),,inactive
NC(N)=Nc1nc(CSCC/C(N)=N/S(N)(=O)=O)cs1,5.51% (inactive),
CC(=O)OCC1=C(C(=O)O)N2C(=O)[C@@H](NC(=O)Cc3cccs3)[C@H]2SC1,1.94% (inactive),
CC1COC(=O)O1 (centres undefined),,inactive
C=C(C)C1CC=C(C)C(OC(C)=O)C1 (centres undefined),-0.89% (inactive),
Cc1scc2c1N(C(=O)CN1CCN(C)CC1)c1ccccc1NC2=O,2.87% (inactive),
CCC[C@H](N[C@@H](C)C(=O)N1[C@H](C(=O)O)C[C@@H]2CCCC[C@@H]21)C(=O)OCC,2.18% (inactive),
CC[C@@H](N)CO,-10.4% [at 78.8 µM] (inactive),
Nc1cc(S(=O)(=O)O)cc2cc(S(=O)(=O)O)cc(O)c12,,inactive
CC(=O)O[C@]1(C(C)=O)CC[C@H]2[C@@H]3C[C@H](C)C4=CC(=O)CC[C@]4(C)[C@H]3CC[C@@]21C,-0.616% (inactive),
CCc1ccc(C(c2ccc(CC)cc2)C(Cl)Cl)cc1,,inactive
c1ccc2cc3c(ccc4ccccc43)cc2c1,,inactive
NNCCc1ccccc1,,inactive
CC(C)(C)NC(=O)[C@@H]1CN(Cc2cccnc2)CCN1C[C@@H](O)C[C@@H](Cc1ccccc1)C(=O)N[C@H]1c2ccccc2C[C@H]1O,,inactive
CC(C)CCOCc1ccccc1,-0.314% (inactive),

# Test system: not listed separately
# Assay: qHTS assay to identify small molecule agonists of the vitamin D receptor (VDR) signaling pathway - cell viability counter screen (AID 743224); further: nearly all actives have a fitted effect of over 50% in size; further: potency means the concentration at half of the fitted maximal effect
# Details: VDR-bla HEK293T viability, CellTiter-Glo luminescence, 16 h; series mostly up to 62.6 µM; activity change, negative = cytotoxicity: at the top concentration
# Method in brief: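 VDR-bla cells were preincubated 4 h at 37C/5% CO2, then exposed to compounds for 16 h. After the 2 h room-temperature bla FRET read, CellTiter-Glo was added to the same wells and luminescence read after 30 min.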
SMILES,Potency,"activity change, negative = cytotoxicity"
CCc1cc(C(C)(C)C)c(O)c(C(C)(C)C)c1,inactive,
COC(=O)[C@H]1[C@H]2C[C@@H]3c4[nH]c5cc(OC)ccc5c4CCN3C[C@H]2C[C@@H](OC(=O)c2cc(OC)c(OC)c(OC)c2)[C@@H]1OC,,6.53% (inactive)
NCCCCCC(=O)O,,-0.339% (inactive)
CCCCCCCCCCCCCCCCCl,,-3.46% [at 29.1 µM] (inactive)
CC(C)(C)NCC(O)COc1ccccc1OCC1CCCO1 (centres undefined),,-16.4% (inactive)
CC(N)=O,,8.01% [at 232 µM] (inactive)
O=Nc1ccc(Nc2ccccc2)cc1,17.5 µM (active) and 49 µM (active),
O=c1n(CC2CO2)c(=O)n(CC2CO2)c(=O)n1CC1CO1 (centres undefined),,-13.9% (inactive)
CCC(=O)/C=C/C1C(C)=CCCC1(C)C (centres undefined),inactive,
NC(N)=Nc1nc(CSCC/C(N)=N/S(N)(=O)=O)cs1,inactive,
CC(=O)CC(C)=O,,0.931% [at 81.1 µM] (inactive)
CCCCCC(=O)O[C@]1(C(C)=O)CC[C@H]2[C@@H]3CCC4=CC(=O)CC[C@]4(C)[C@H]3CC[C@@]21C,43.4 µM (active) and inactive,
CC(=O)OCC1=C(C(=O)O)N2C(=O)[C@@H](NC(=O)Cc3cccs3)[C@H]2SC1,,16.4% (inactive)
OCC(CO)N[C@H]1C[C@](O)(CO)[C@@H](O)[C@H](O)[C@H]1O,,9.43% (inactive)
CC1COC(=O)O1 (centres undefined),,-1.63% [at 81.1 µM] (inactive)
Cc1occc(=O)c1OC(=O)C(C)C,,2.72% (inactive)
C=C(C)C1CC=C(C)C(OC(C)=O)C1 (centres undefined),inactive,
Cc1scc2c1N(C(=O)CN1CCN(C)CC1)c1ccccc1NC2=O,,-0.12% (inactive)

SMILES,Potency,"activity change, negative = cytotoxicity"
O=S(=O)(O)c1ccc2nc(-c3ccccc3)[nH]c2c1,13.1 µM (active),
CCC[C@H](N[C@@H](C)C(=O)N1[C@H](C(=O)O)C[C@@H]2CCCC[C@@H]21)C(=O)OCC,,20.6% (inactive)
CCCCCCCCCCCC[N+](C)(C)C,49 µM (active) and 21.9 µM (active),
Cc1cc(C2(c3cc(C)c(O)cc3C)OS(=O)(=O)c3ccccc32)c(C)cc1O,inactive,
CC[C@@H](N)CO,,-0.678% [at 81.1 µM] (inactive)
Nc1cc(S(=O)(=O)O)cc2cc(S(=O)(=O)O)cc(O)c12,inactive,
Nc1ccc2cc3ccccc3cc2c1,,-0.683% [at 81.1 µM] (inactive)
CC(=O)O[C@]1(C(C)=O)CC[C@H]2[C@@H]3C[C@H](C)C4=CC(=O)CC[C@]4(C)[C@H]3CC[C@@]21C,inactive,
c1ccc2n[nH]nc2c1,inactive and 38.9 µM (active),
CCc1ccc(C(c2ccc(CC)cc2)C(Cl)Cl)cc1,inactive,
c1ccc2cc3c(ccc4ccccc43)cc2c1,inactive,
CCn1c2ccccc2c2cc(N)ccc21,inactive,
CCN(CC)C(=O)Nc1ccc(OCC(O)CNC(C)(C)C)c(C(C)=O)c1 (centres undefined),,5.59% (inactive)
Cc1cc(C(C)(C)C)c(O)c(C(C)(C)C)c1,inactive,
COc1cc(C(=S)N2CCOCC2)ccc1O,,-1.46% (inactive)
NNCCc1ccccc1,inactive,
CC(C)(C)NC(=O)[C@@H]1CN(Cc2cccnc2)CCN1C[C@@H](O)C[C@@H](Cc1ccccc1)C(=O)N[C@H]1c2ccccc2C[C@H]1O,inactive,
CC(C)CCOCc1ccccc1,,10.4% (inactive)
